# Over roughly 16,000 sequences, “rpm ratio (pull-down/input)” has its median near 0.94; the highest 2% begin near 1.7. Only a selection was taken, and the highest values are over-represented in it overall.
# Target: T1, MBP-FoxP1dN (Mus musculus, UniProt P58462 326-579)
# T1 sequence: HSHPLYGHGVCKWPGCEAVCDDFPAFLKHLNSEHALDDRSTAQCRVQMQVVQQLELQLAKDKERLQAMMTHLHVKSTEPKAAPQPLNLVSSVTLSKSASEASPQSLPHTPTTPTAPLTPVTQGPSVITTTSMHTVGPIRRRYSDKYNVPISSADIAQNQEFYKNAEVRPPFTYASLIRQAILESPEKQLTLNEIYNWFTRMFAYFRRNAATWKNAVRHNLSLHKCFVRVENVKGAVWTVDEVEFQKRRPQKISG
# Assay: PD-seq (MBP pull-down with sequencing); 20 mM Tris-HCl pH 7.5, 100 mM NaCl, 1.5 mM MgCl2, 0.4 uM protein, 0.1 uM dsDNA library, 30 min, room temperature, amylose pull-down; high values mean tight binding
# Conditions: protein: recombinant; tags: His6-MBP; chain copies: 2; dsDNA, one strand shown
# In short: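 A fragment of mouse FoxP3 or FoxP1 without its N-terminus, carrying a His6-MBP tag and produced in E. coli, was combined at 0.4 µM with a 0.1 µM degenerate double-stranded DNA library filled in with Klenow. The mixture sat for 30 min at room temperature in Tris pH 7.5 buffer containing NaCl and MgCl2. Protein–DNA complexes were captured on amylose resin, washed three times, and the DNA was freed with proteinase K, barcoded by PCR and sequenced on Illumina. Binding is expressed as reads-per-million enrichment of pull-down over input, with replicates pooled.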
row,Sequence,binding signal
1,GATGATTGTTCTCCCAGCTGATGAATTGTTATCCTCGAGTAAACAAATTTTCCTAATCTTTCTGTTCAAGCGCCATCTAC,1.55 RPM ratio (pull-down/input)
2,GATGATTGTTCTCCCAGCTGATGAATTAATTGAGTCGAGTAAACAAATTTTCCTAATCTTTCTGTTCAAGCGCCATCTAC,0.932 RPM ratio (pull-down/input)
3,GATGATTGTTCTCCCAGCTGATGAATTGTTTGCGTCGAGTAAACAAATTTTCCTAATCTTTCTGTTCAAGCGCCATCTAC,2.27 RPM ratio (pull-down/input)
4,GATGATTGTTCTCCCAGCTGATGAATTCCTTAGATCGAGTAAACAAATTTTCCTAATCTTTCTGTTCAAGCGCCATCTAC,0.924 RPM ratio (pull-down/input)
5,GATGATTGTTCTCCCAGCTGATGAATTGGACGTGTCGAGTAAACAAATTTTCCTAATCTTTCTGTTCAAGCGCCATCTAC,0.855 RPM ratio (pull-down/input)
6,GATGATTGTTCTCCCAGCTGATGAATTTATCTGATCGAGTAAACAAATTTTCCTAATCTTTCTGTTCAAGCGCCATCTAC,1.07 RPM ratio (pull-down/input)
7,GATGATTGTTCTCCCAGCTGATGAATTACTTTGGTCGAGTAAACAAATTTTCCTAATCTTTCTGTTCAAGCGCCATCTAC,0.952 RPM ratio (pull-down/input)
8,GATGATTGTTCTCCCAGCTGATGAATTCTCATATTCGAGTAAACAAATTTTCCTAATCTTTCTGTTCAAGCGCCATCTAC,0.94 RPM ratio (pull-down/input)
9,GATGATTGTTCTCCCAGCTGATGAATTAAATCTGTCGAGTAAACAAATTTTCCTAATCTTTCTGTTCAAGCGCCATCTAC,0.778 RPM ratio (pull-down/input)
10,GATGATTGTTCTCCCAGCTGATGAATTATACCTCTCGAGTAAACAAATTTTCCTAATCTTTCTGTTCAAGCGCCATCTAC,0.896 RPM ratio (pull-down/input)
11,GATGATTGTTCTCCCAGCTGATGAATTCTGTTATTCGAGTAAACAAATTTTCCTAATCTTTCTGTTCAAGCGCCATCTAC,1.78 RPM ratio (pull-down/input)
12,GATGATTGTTCTCCCAGCTGATGAATTGTTGAATTCGAGTAAACAAATTTTCCTAATCTTTCTGTTCAAGCGCCATCTAC,1.15 RPM ratio (pull-down/input)
13,GATGATTGTTCTCCCAGCTGATGAATTCTCCGGGTCGAGTAAACAAATTTTCCTAATCTTTCTGTTCAAGCGCCATCTAC,0.759 RPM ratio (pull-down/input)
14,GATGATTGTTCTCCCAGCTGATGAATTTATTACGTCGAGTAAACAAATTTTCCTAATCTTTCTGTTCAAGCGCCATCTAC,1.11 RPM ratio (pull-down/input)
15,GATGATTGTTCTCCCAGCTGATGAATTGTGTGCCTCGAGTAAACAAATTTTCCTAATCTTTCTGTTCAAGCGCCATCTAC,1.14 RPM ratio (pull-down/input)
16,GATGATTGTTCTCCCAGCTGATGAATTTCTGTTGTCGAGTAAACAAATTTTCCTAATCTTTCTGTTCAAGCGCCATCTAC,2.16 RPM ratio (pull-down/input)
17,GATGATTGTTCTCCCAGCTGATGAATTTCTAATATCGAGTAAACAAATTTTCCTAATCTTTCTGTTCAAGCGCCATCTAC,1.09 RPM ratio (pull-down/input)
18,GATGATTGTTCTCCCAGCTGATGAATTTACTTTATCGAGTAAACAAATTTTCCTAATCTTTCTGTTCAAGCGCCATCTAC,1.46 RPM ratio (pull-down/input)

row,Sequence,binding signal
1,GATGATTGTTCTCCCAGCTGATGAATTACAGTTGTCGAGTAAACAAATTTTCCTAATCTTTCTGTTCAAGCGCCATCTAC,1.46 RPM ratio (pull-down/input)
2,GATGATTGTTCTCCCAGCTGATGAATTAGCTTACTCGAGTAAACAAATTTTCCTAATCTTTCTGTTCAAGCGCCATCTAC,0.938 RPM ratio (pull-down/input)
3,GATGATTGTTCTCCCAGCTGATGAATTGGTACCTTCGAGTAAACAAATTTTCCTAATCTTTCTGTTCAAGCGCCATCTAC,0.97 RPM ratio (pull-down/input)
4,GATGATTGTTCTCCCAGCTGATGAATTCGGGTTCTCGAGTAAACAAATTTTCCTAATCTTTCTGTTCAAGCGCCATCTAC,0.806 RPM ratio (pull-down/input)
5,GATGATTGTTCTCCCAGCTGATGAATTCCGACCATCGAGTAAACAAATTTTCCTAATCTTTCTGTTCAAGCGCCATCTAC,0.869 RPM ratio (pull-down/input)
6,GATGATTGTTCTCCCAGCTGATGAATTATTTGTATCGAGTAAACAAATTTTCCTAATCTTTCTGTTCAAGCGCCATCTAC,2 RPM ratio (pull-down/input)
7,GATGATTGTTCTCCCAGCTGATGAATTGTTGTCGTCGAGTAAACAAATTTTCCTAATCTTTCTGTTCAAGCGCCATCTAC,2.33 RPM ratio (pull-down/input)
8,GATGATTGTTCTCCCAGCTGATGAATTATCTGTGTCGAGTAAACAAATTTTCCTAATCTTTCTGTTCAAGCGCCATCTAC,1.03 RPM ratio (pull-down/input)
9,GATGATTGTTCTCCCAGCTGATGAATTAGTTAGTTCGAGTAAACAAATTTTCCTAATCTTTCTGTTCAAGCGCCATCTAC,0.968 RPM ratio (pull-down/input)
10,GATGATTGTTCTCCCAGCTGATGAATTAGATCGGTCGAGTAAACAAATTTTCCTAATCTTTCTGTTCAAGCGCCATCTAC,0.789 RPM ratio (pull-down/input)
11,GATGATTGTTCTCCCAGCTGATGAATTCTAAATATCGAGTAAACAAATTTTCCTAATCTTTCTGTTCAAGCGCCATCTAC,1.76 RPM ratio (pull-down/input)
12,GATGATTGTTCTCCCAGCTGATGAATTATGTATATCGAGTAAACAAATTTTCCTAATCTTTCTGTTCAAGCGCCATCTAC,1.79 RPM ratio (pull-down/input)
13,GATGATTGTTCTCCCAGCTGATGAATTTGTTGATTCGAGTAAACAAATTTTCCTAATCTTTCTGTTCAAGCGCCATCTAC,2.39 RPM ratio (pull-down/input)
14,GATGATTGTTCTCCCAGCTGATGAATTCCTCTGATCGAGTAAACAAATTTTCCTAATCTTTCTGTTCAAGCGCCATCTAC,0.844 RPM ratio (pull-down/input)
15,GATGATTGTTCTCCCAGCTGATGAATTTTTGCACTCGAGTAAACAAATTTTCCTAATCTTTCTGTTCAAGCGCCATCTAC,0.891 RPM ratio (pull-down/input)
16,GATGATTGTTCTCCCAGCTGATGAATTATATCTGTCGAGTAAACAAATTTTCCTAATCTTTCTGTTCAAGCGCCATCTAC,1.08 RPM ratio (pull-down/input)
17,GATGATTGTTCTCCCAGCTGATGAATTCTATTAGTCGAGTAAACAAATTTTCCTAATCTTTCTGTTCAAGCGCCATCTAC,1.14 RPM ratio (pull-down/input)

# Source: article PMC12820563, “FoxP3 forms a head-to-head dimer in vivo and stabilizes its multimerization on adjacent microsatellites”
